Laboratory results as given in PubChem BioAssay AID686960 (The Scripps Research Institute Molecular Screening Center, 2013).
The list shows a part of the results. A number with no mark means an inactive call. Rule as the data show it: active = IC50 below about 10 µM; inactive = the rest.

Assay: dye displacement from CAG DNA duplex – biochemical, fluorescence, TO-PRO-1 dye, counter-screen for rCAG RNA repeat binder project, dose response (AID 686960)
Conditions: DNA CAG/GTC duplex TO-PRO-1 dye displacement fluorescence

O=C1CC(=O)N(Cc2ccccc2)C(=O)N1CCCCCCN1C(=O)CC(=O)N(Cc2ccccc2)C1=O gave an IC50 of 11.5 µM.
